The supplement of paper PMC10849652
About 7,900 targets were measured; listed, in parts, are those with a hit and a random draw of the rest. About 0.6% of all pairs of compound and target were hits. A number with no mark means an inactive call.

Assays:
Assay in all cases: log2 fold change, soluble protein after heating vs DMSO (PISA); higher = thermal stabilisation; K562 cells, 10 uM, 30 min; active = over 0.2 and 3.5 SD of the protein, either way, in both replicates (recomputed)
saracatinib = compound: CN1CCN(CCOc2cc(OC3CCOCC3)c3c(Nc4c(Cl)ccc5c4OCO5)ncnc3c2)CC1 [saracatinib]
How it was run: (§1)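 Quantification of soluble protein used TMTpro 16plex LC-MS/MS, with channel sums equalised. Samples were the supernatant after 21,000xg for 90 min of pooled aliquots from K562 cells (2×10^6 cells/mL) treated with 10 μM compound for 30 min, heated for 3 min over 48°C-58°C, and extracted in PBS with 0.5% NP-40 at 4°C. Values, from duplicates, describe thermal stability against control samples on a log2 fold-change scale.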

sotrastaurin = compound: CN1CCN(c2nc(C3=C(c4c[nH]c5ccccc45)C(=O)NC3=O)c3ccccc3n2)CC1 [sotrastaurin]
How it was run: as §1

alvocidib = compound: CN1CC[C@H](c2c(O)cc(O)c3c(=O)cc(-c4ccccc4Cl)oc23)[C@H](O)C1 [alvocidib]
How it was run: as §1

Tubastatin A = compound: CN1CCc2c(c3ccccc3n2Cc2ccc(C(=O)NO)cc2)C1 [Tubastatin A]
How it was run: as §1

[1] = compound: CNC(=O)C1=CC=CC=C1NC2=NC(=NC=C2Cl)NC3=C(C=C(C=C3)N4CCOCC4)OC
How it was run: as §1

defactinib = compound: CNC(=O)c1ccc(Nc2ncc(C(F)(F)F)c(NCc3nccnc3N(C)S(C)(=O)=O)n2)cc1 [defactinib]
How it was run: as §1

rucaparib = compound: CNCc1ccc(-c2[nH]c3cc(F)cc4c3c2CCNC4=O)cc1 [rucaparib]
How it was run: as §1

[2] = compound: CNc1nc(-c2ccc3c(N)n[nH]c3c2)cc(N2C[C@@H](C(=O)NC3CCCCC3)CC[C@H]2C)n1
How it was run: as §1

encorafenib = compound: COC(=O)N[C@@H](C)CNc1nccc(-c2cn(C(C)C)nc2-c2cc(Cl)cc(NS(C)(=O)=O)c2F)n1 [encorafenib]
How it was run: as §1

[3] = compound: COC(=O)[C@H](CCSC)NC(=O)C1=C(C=C(C=C1)NC[C@H](CS)N)C2=CC=CC=C2
How it was run: as §1

Chain of UniProt Q8IXJ6 (Q8IXJ6 whole entry, looked up): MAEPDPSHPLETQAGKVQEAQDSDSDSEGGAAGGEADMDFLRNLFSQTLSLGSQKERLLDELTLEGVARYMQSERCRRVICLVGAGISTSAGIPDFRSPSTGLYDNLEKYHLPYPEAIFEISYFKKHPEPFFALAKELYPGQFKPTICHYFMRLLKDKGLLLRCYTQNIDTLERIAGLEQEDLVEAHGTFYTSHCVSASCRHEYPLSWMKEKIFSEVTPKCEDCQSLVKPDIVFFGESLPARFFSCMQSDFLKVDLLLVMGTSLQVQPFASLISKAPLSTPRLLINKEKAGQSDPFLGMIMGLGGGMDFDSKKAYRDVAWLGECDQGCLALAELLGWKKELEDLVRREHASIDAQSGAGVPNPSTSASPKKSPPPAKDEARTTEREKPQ
Chain of UniProt Q99590 (Q99590 whole entry, looked up): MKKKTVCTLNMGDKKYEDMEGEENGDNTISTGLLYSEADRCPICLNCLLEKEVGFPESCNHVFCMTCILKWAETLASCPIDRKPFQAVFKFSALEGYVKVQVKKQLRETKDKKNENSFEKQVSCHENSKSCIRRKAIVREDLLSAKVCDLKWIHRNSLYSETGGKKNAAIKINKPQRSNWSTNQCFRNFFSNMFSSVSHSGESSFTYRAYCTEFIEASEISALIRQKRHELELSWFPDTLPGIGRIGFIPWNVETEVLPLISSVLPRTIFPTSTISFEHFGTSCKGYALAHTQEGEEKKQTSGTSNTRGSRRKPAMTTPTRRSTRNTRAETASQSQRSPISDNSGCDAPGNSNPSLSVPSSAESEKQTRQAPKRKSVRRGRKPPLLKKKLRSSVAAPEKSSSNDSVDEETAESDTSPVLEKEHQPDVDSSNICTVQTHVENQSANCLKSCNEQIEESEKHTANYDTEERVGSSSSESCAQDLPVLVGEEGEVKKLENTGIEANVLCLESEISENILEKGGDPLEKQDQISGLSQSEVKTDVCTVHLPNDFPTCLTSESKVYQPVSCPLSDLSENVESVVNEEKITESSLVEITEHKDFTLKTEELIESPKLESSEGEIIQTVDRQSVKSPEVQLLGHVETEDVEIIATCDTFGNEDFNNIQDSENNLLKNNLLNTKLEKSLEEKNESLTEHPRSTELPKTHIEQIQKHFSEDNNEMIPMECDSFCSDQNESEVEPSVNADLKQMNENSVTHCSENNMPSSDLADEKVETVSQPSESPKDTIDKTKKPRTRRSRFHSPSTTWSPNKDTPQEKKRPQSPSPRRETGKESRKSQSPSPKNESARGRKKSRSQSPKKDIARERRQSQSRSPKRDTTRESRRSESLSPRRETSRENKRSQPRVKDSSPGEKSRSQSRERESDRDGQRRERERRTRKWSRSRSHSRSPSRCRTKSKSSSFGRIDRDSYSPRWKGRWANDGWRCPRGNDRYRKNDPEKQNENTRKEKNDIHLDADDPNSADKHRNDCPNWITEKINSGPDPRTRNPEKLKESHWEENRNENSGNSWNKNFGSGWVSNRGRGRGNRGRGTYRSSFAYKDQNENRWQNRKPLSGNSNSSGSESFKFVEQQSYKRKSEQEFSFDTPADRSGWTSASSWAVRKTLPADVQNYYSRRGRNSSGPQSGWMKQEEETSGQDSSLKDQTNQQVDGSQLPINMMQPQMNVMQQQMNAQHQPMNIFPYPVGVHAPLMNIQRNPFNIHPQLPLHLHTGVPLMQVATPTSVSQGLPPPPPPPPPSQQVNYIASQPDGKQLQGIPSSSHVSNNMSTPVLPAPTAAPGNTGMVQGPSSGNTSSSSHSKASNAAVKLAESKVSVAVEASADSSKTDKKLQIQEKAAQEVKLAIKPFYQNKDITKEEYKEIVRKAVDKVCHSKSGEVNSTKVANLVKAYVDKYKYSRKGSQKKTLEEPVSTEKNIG
Chain of UniProt Q01974 (Q01974 whole entry, looked up): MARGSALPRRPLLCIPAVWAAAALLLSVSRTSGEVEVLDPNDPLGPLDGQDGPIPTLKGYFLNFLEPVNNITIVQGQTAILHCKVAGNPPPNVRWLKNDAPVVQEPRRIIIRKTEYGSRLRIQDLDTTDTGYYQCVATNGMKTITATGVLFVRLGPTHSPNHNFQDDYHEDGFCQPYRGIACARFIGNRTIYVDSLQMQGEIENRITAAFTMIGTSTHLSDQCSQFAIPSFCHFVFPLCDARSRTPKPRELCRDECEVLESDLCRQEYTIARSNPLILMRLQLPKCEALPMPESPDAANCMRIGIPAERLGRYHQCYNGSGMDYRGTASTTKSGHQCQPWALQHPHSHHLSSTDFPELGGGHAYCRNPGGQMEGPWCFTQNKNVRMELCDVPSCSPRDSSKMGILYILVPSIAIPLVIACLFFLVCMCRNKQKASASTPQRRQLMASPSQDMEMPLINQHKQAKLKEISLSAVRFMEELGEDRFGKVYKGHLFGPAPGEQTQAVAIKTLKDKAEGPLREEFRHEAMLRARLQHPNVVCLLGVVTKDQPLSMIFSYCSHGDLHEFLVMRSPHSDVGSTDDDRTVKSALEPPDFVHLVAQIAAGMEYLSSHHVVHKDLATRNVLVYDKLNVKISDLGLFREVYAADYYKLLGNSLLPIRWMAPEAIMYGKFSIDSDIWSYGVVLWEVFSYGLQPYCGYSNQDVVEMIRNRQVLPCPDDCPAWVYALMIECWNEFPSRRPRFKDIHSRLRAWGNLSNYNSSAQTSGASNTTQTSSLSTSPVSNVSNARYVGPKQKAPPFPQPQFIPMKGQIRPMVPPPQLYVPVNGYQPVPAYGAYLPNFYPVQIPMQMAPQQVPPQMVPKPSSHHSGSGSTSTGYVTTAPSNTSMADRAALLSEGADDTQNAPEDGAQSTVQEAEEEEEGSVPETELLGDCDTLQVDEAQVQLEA
Chain of UniProt Q9P2N5 (Q9P2N5 whole entry, looked up): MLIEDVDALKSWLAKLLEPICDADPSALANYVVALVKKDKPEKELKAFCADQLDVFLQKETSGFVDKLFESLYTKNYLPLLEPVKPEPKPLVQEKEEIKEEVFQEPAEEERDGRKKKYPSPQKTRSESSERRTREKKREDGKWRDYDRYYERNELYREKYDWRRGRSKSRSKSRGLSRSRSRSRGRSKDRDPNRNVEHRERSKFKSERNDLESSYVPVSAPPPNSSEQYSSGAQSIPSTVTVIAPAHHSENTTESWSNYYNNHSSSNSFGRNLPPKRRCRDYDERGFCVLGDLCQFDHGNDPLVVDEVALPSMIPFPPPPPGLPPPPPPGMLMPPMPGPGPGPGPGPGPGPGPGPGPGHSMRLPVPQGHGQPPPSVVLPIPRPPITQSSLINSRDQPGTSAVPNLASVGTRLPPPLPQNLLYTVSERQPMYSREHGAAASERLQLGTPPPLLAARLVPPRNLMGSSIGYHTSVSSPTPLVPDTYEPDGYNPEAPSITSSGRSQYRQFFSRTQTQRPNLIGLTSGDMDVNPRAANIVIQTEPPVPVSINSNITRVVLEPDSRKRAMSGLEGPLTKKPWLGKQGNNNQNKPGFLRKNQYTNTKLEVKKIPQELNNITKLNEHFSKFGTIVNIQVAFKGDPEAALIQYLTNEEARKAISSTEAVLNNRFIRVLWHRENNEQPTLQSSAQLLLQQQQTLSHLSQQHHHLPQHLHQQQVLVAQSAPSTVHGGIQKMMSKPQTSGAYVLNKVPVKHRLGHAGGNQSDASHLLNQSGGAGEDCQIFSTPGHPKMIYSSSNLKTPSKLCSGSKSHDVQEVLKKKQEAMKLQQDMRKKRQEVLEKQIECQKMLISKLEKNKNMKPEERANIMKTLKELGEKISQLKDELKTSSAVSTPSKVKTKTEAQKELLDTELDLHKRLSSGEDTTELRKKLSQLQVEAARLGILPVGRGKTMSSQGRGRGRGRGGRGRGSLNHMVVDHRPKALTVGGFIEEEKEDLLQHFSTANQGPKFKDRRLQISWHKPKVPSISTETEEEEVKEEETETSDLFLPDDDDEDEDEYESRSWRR
Chain of UniProt P35244 (P35244 whole entry, looked up): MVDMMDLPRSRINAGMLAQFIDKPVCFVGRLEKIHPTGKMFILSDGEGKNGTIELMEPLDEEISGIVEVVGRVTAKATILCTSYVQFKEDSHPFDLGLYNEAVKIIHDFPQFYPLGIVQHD
Chain of UniProt Q8NBN7 (Q8NBN7 whole entry, looked up): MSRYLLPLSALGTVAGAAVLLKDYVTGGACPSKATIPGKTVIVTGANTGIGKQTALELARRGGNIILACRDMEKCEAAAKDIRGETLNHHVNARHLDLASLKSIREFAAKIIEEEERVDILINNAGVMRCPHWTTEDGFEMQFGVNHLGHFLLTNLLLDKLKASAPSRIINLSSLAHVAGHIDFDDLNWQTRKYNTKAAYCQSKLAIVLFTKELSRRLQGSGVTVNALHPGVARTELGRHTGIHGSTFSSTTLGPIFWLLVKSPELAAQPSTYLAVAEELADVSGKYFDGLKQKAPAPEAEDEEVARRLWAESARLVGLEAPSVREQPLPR
Chain of UniProt Q5TA31 (Q5TA31 whole entry, looked up): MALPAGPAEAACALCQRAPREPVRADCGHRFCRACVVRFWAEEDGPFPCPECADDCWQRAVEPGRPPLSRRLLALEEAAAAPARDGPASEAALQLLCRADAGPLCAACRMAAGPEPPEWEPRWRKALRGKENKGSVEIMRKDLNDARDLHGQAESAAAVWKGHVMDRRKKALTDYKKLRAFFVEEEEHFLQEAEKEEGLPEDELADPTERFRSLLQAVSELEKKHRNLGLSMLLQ
Chain of UniProt Q8NBX0 (Q8NBX0 whole entry, looked up): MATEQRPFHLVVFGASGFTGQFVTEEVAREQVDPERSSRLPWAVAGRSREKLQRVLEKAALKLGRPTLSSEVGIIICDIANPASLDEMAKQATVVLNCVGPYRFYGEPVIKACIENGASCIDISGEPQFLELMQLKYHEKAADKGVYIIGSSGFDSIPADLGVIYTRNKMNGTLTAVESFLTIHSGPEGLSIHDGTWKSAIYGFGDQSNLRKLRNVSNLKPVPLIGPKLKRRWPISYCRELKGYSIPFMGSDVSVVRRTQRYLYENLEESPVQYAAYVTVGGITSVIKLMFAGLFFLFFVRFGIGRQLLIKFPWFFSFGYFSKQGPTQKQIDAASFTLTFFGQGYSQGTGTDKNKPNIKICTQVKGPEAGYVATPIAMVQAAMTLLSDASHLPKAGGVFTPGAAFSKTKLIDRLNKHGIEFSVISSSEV

Target	log2 fold change (saracatinib)	log2 fold change (sotrastaurin)	log2 fold change (alvocidib)	log2 fold change (Tubastatin A)	log2 fold change [1]	log2 fold change (defactinib)	log2 fold change (rucaparib)	log2 fold change [2]	log2 fold change (encorafenib)	log2 fold change [3]
RPS3 (UniProt P23396)	-0.03	0.031	0.201	0.094	0.082	0.208	0.097	0.04	0.045	0.002
RPS25 (UniProt P62851)	-0.052	0.007	0.178	0.094	0.095	0.184	0.124	0.076	0.01	0.024
RAF1 isoform 2 (UniProt P04049)	-0.029	-0.167	-0.105	-0.036	0.078	-0.075	0.125	0.176	0.737 (active)	-0.069
RBM33 (UniProt Q96EV2)	0.071	-0.017	-0.177	0.007	-0.021	-0.273 (active)	-0.017	-0.044	0.02	0.03
RHOA (UniProt P61586)	0.079	-0.025	0.018	-0.025	-0.029	0	0.074	0.012	-0.126	0.08
RBM27 (UniProt Q9P2N5)	0.04	-0.039	-0.141	0.013	-0.297 (active)	-0.303 (active)	-0.015	0.033	-0.011	-0.042
RPA3 (UniProt P35244)	0.015	-0.014	-0.04	0.022	0.181	-0.054	-0.048	0.015	0.06	0.014
RBM22 (UniProt Q9NW64)	0.016	-0.013	0.081	-0.065	-0.037	-0.05	0.04	-0.155	0.036	0.012
RANBP2 (UniProt P49792)	-0.011	-0.06	-0.079	-0.016	0.886	-0.009	-0.028	-0.016	-0.045	-0.03
SEPTIN5 (UniProt Q99719)	0.051	0.001	-0.042	-0.035	-0.022	0.008	-0.036	0.003	-0.007	-0.006
SART3, A0A499FI31	-0.011	-0.13	-0.291 (active)	0.035	0.021	-0.448 (active)	-0.156	-0.041	0.025	0.001
ROR2 (UniProt Q01974)	0.034	-0.071	-0.06	-0.025	-0.023	-0.107	-0.012	0.084	0.03	-0.121
SIRT2 (UniProt Q8IXJ6)	0.031	0.136	-0.023	-0.015	-0.038	-0.015	-0.033	0.181	0.014	0.025
SDHAF2 (UniProt Q9NX18)	0.08	-0.035	-0.026	0.037	0.016	-0.002	0.115	-0.078	-0.003	0.01
RARS (UniProt P54136)	-0.103	-0.192	0.151	0.008	-0.073	0.187	0.367	0.138	0.217	-0.024
RPS12 (UniProt P25398)	-0.014	-0.023	0.123	0.017	0.049	0.092	0.12	-0.008	0.02	0.015
RPS16 (UniProt P62249)	-0.085	0.004	0.193	0.05	0.108	0.185	0.126	0.056	0.033	0.004
RAC3 (UniProt P60763)	0.036	0.11	-0.042	-0.081	-0.064	0.011	-0.134	0.085	-0.07	0.027
SDHC (UniProt Q99643)	0.074	-0.201	-0.006	-0.134	0.04	-0.062	-0.012	-0.159	0.029	0.159
SCAF11 (UniProt Q99590)	0.075	0.227	1.25 (active)	-0.052	-0.077	0.579 (active)	0.35	-0.052	0.042	0.188
RNF187 (UniProt Q5TA31)	-0.069	0.001	-0.092	0.196	-0.084	-0.047	-0.139	0.05	-0.042	-0.05
RARS2 (UniProt Q5T160)	0.005	-0.101	-0.086	-0.056	-0.035	-0.064	0.003	-0.042	0.026	-0.003
SCPEP1 (UniProt Q9HB40)	-0.029	0.031	-0.009	-0.012	0.021	0.005	0.064	-0.022	-0.025	-0.004
RAVER1 (UniProt E9PAU2)	-0.086	-0.376	-0.624	0.413	-0.069	-0.322	-0.186	-0.087	0.105	-0.065
SCCPDH (UniProt Q8NBX0)	-0.063	0.1	-0.057	-0.078	0.206	0.121	-0.081	0.183	-0.041	0.002
RNPEP (UniProt Q9H4A4)	-0.02	-0.038	-0.106	0.064	0.034	-0.036	-0.004	0.04	-0.005	-0.041
RDH10 (UniProt Q8IZV5)	0.005	0.016	-0.043	0.04	0.068	-0.002	-0.034	0.072	-0.011	-0.063
RNF14 (UniProt Q9UBS8)	-0.02	-0.042	-0.112	-0.014	0.007	-0.096	-0.015	-0.043	-0.027	0.042
RDH13 (UniProt Q8NBN7)	-0.084	0.027	-0.097	-0.063	-0.062	-0.043	0.029	0.016	0.014	-0.016
RRP9 (UniProt O43818)	0.08	0.044	0.057	0	-0.069	-0.075	0.019	-0.094	-0.005	0.042
